Records with an inconclusive call do not appear. A number with no mark means an inactive call. Active and inactive are the calls of the source. Calls come from the whole dose curve; as a rule, active = well fitted inhibition curve with a large enough effect; inconclusive = small, poorly fitted or top-dose-only effect; inactive = no such curve, though single readings can be large or run the other way.
Target: Retinaldehyde dehydrogenase 3 (Homo sapiens) (UniProt P47895)
Experiment: qHTS for Inhibitors of the Aldehyde Dehydrogenase Family (ALDH1A3) Primary screen (AID 2061315);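 note: plate controls were DMSO vehicle for no effect and reference inhibitor for full effect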
Conditions: ALDH inhibition qHTS; series mostly up to 56 µM; activity change, negative = inhibition: at the top concentration

| SMILES | activity change, negative = inhibition | Potency |
| --- | --- | --- |
| CNC(=O)c1c(-c2ccc(F)cc2)oc2cc(N(CCO)S(C)(=O)=O)c(C3CC3)cc12 | -5.74% | – |
| CN1C(=O)N[C@@H](Cc2c[nH]c3c(Cl)cccc23)C1=O | 7.48% | – |
| CC[C@@H]1C(=O)N(C)c2cnc(Nc3ccc(C(=O)NC4CCC(N5CCN(CC6CC6)CC5)CC4)cc3OC)nc2N1C(C)C (stereo not given in full) | – | inactive |
| C[C@@H]1CN(Cc2ccc(F)cc2)[C@@H](C)CN1C(=O)c1cc2c(C(=O)C(=O)N(C)C)cn(C)c2cc1Cl | 6.38% | – |
| CN1CCN(c2ccc(OC(F)(F)F)c(Nc3ncc4c(n3)-c3c(c(C(N)=O)nn3CCO)CC4)c2)CC1 | -6.2% | – |
| Cc1ccc2c(c1)C(=O)[C@]1(O)CCN(c3ccccc3)C1=N2 | -6.42% | – |
| NCCOc1cc(C(=O)Nc2cc(OCCN)c3ccccc3n2)nc(C(=O)Nc2cc(OCCN)c3ccccc3n2)c1 | 0.572% | – |
| C=CC(=O)Nc1cccc(Sc2nc(Nc3ccc(N4CCN(C)CC4)cc3)ncc2Cl)c1 | -12.7% | – |
| CC(C)c1nn(-c2c(Cl)cccc2Cl)c2nc(Cc3ccc(OCCO)cc3)[nH]c(=O)c12 | -6.29% | – |
| COc1ccc(-c2c(-c3ccc(O)cc3O)n[nH]c2C)cc1 | 23.6% | – |
| CC(C)[C@H](CO)Nc1nc(Nc2ccc(C(=O)O)c(Cl)c2)c2ncn(C(C)C)c2n1 | -16.3% [at 28 µM] | – |
| FC(F)(F)c1ccc(/C=C/c2nc(COc3ccc(CCCCn4ccnn4)cc3)co2)cc1 | 15.7% | – |
| CC(C)n1nc(-c2ccc3oc(N)nc3c2)c2c(N)ncnc21 | -0.332% | – |
| CC[C@H](NC(=O)[C@H](CS(=O)(=O)CC1CC1)N[C@@H](c1ccc(F)cc1)C(F)(F)F)C(=O)C(=O)NC1CC1 | 2.9% | – |
| O=C(Nc1ccc(Oc2ccnc3[nH]ccc23)c(F)c1)c1cccn(-c2ccc(F)cc2)c1=O | 0.478% | – |
| CNC(=O)c1nn(C)c2c1C(C)(C)Cc1cnc(Nc3ccc(N4CCN(C)CC4)cc3)nc1-2 | -15.1% | – |
| NS(=O)(=O)c1cc(Cl)c(Cl)c(S(N)(=O)=O)c1 | 6.21% | – |
| COc1cccc2c1c(O)c(C(=O)N(C)c1ccc(C(F)(F)F)cc1)c(=O)n2C | -4.73% | – |
| O=C(Nc1ccc(F)c(C(F)(F)F)c1)Nc1nnc(-c2ccncc2)s1 | – | inactive |
| Cc1c(F)cc(C(=O)NC2CC2)cc1-c1c(F)cn2c(C(C)(C)C)nnc2c1F | -11.9% | – |

| SMILES | activity change, negative = inhibition | Potency |
| --- | --- | --- |
| CN(C)C/C=C/C(=O)Nc1ccc(C(=O)Nc2cccc(Nc3ncc(Cl)c(-c4c[nH]c5ccccc45)n3)c2)cc1 | -23.1% | – |
| CCCCc1ccc(NS(=O)(=O)c2ccc(C)c(C(=O)N3CCN(c4cccc(C)c4C)CC3)c2)cc1 | 9.4% [at 114 µM] | – |
| CCOC(=O)c1ccnc(CNCC(=O)N(CC)CCN(C)C)c1 | 59.4% | – |
| COc1ccc(-c2c(C)nn3c(NCCN4CCOCC4)cc(C)nc23)cc1OC | -0.435% | – |
| CCS(=O)(=O)N1CCN(c2ccc(Nc3ncc(C(N)=O)c(NC4CC4)n3)cc2)CC1 | 5.03% | – |
| O=C([C@@H](Cc1cccc(C(F)(F)F)c1)NS(=O)(=O)c1cc(F)c2c(c1)CCNC2)N1CCCC1 | 3.39% | – |
| O=C(O)[C@H](CC(=O)N1C[C@H]2CCCC[C@H]2C1)Cc1ccccc1 | 5.74% | – |
| c1ccc2c(Oc3nc(Nc4ccc(N5CCOCC5)cc4)c4ncn(C5CCCCC5)c4n3)cccc2c1 | 12.9% | – |
| CCNC(=O)[C@H]1O[C@@H](n2cnc3c(N)nc(NCCc4ccc(CCC(=O)O)cc4)nc32)[C@H](O)[C@@H]1O | -7.28% | – |
| Cc1ccc(S(=O)(=O)Cc2nc(-c3ccc(C(=O)NCc4cccnc4)cc3)oc2C)cc1 | -7.38% | – |
| COc1cc(C(=O)N2CCC(N3CCN(C)CC3)CC2)ccc1Nc1ncc2c(n1)N(C)c1ccccc1C(=O)N2C | 4.77% | – |
| CCC(C)n1ncn(-c2ccc(N3CCN(c4ccc(OC[C@H]5CO[C@](Cn6cncn6)(c6ccc(Cl)cc6Cl)O5)cc4)CC3)cc2)c1=O (stereo not given in full) | 0.492% [at 28 µM] | – |
| N#C[C@@H]1C[C@@H]2C[C@@H]2N1C(=O)[C@@H](N)C12CC3CC(CC(O)(C3)C1)C2 | 1.58% | – |
| C[C@@H](NCCCc1cccc(C(F)(F)F)c1)c1cccc2ccccc12 | 19.6% | – |
| N[C@@H](Cc1cc(I)c(Oc2cc(I)c(O)c(I)c2)c(I)c1)C(=O)O | 6.2% | – |
| O=C(c1ccc(Nc2nccc(-c3cc4ccccc4s3)n2)cc1)N1CCC(N2CCCC2)CC1 | -8.76% | – |
| Cc1ccccc1C(=O)Nc1ccc(C(=O)N2CCCC(O)c3cc(Cl)ccc32)c(C)c1 (stereo not given) | 2.21% | – |
| CCS(=O)(=O)N1CCC([C@@H](C)n2c(C)c(C(=O)NCc3c(OC)cc(C)[nH]c3=O)c3ccccc32)CC1 | -11.9% | – |
| CC(C)(C)C(=O)Oc1ccc2c(c1)nc(NC(=O)c1cccc([N+](=O)[O-])c1)n2CCCO | 15.6% | – |
| CN[C@@H](C)[C@H]1[C@H](O)C[C@@]2(C)[C@@H]3CC[C@H]4C(C)(C)[C@@H](NC)CC[C@@]45C[C@@]35CC[C@]12C | 0.124% [at 11.2 µM] | – |

From PubChem BioAssay (NCATS)
